Test systems include BLK; BMPR1A; BMPR1B; BMPR2; BMX; BRAF; BRSK1; BRSK2; BTK; BUB1; CAMK1B; CAMK1D; CAMK1G; CAMK1; CAMK2A; CAMK2B; CAMK2D; CAMK2G.
Common to all, as to details: concentration: 1 μM, replicates: in singlicate; n = 1
In another test the test system is T1, BIKE.
T1 construct: gene BMP2K

The next test relates to T2, BRK.
T2 construct: gene PTK6
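Note: KINOMEscan kinase panel screen.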

As for `COc1ccc(Nc2nccc(-c3ccc(NC(=O)c4cc5cc(F)ccc5[nH]4)cc3)n2)cc1` [GSK1229496], the “%Inh” value in the test with BIKE was 33%; with BLK, 0%; with BMPR1A, 0%; in the test on BMPR1B, 0%; with BMPR2, 21%; in the test with BMX, 16%. Besides, the “%Inh” value amounted to 0% with BRAF; 16% with BRK; 0% in the test with BRSK1; 0% in the test with BRSK2; 0% with BTK; 29% in the test on BUB1. In addition, the “%Inh” value is listed as 26% in the test on CAMK1B; 0% in the test with CAMK1D; 6% with CAMK1G; 0% with CAMK1; 0% with CAMK2A; 0% in the test with CAMK2B. The figures for the “%Inh” value in the test on CAMK2D and in the test with CAMK2G were 3% and 34%, respectively.
Consider `O=C1NC(=O)C(c2ccc(Cl)cc2)=C1Nc1cccc(Cl)c1` [SB-317651], for which the “%Inh” value in the test with BIKE was found to be 0%; in the test on BLK, 12%; with BMPR1A, 0%; in the test on BMPR1B, 0%; in the test with BMPR2, 0%; in the test on BMX it was 3%. Besides, the “%Inh” value with BRAF was determined as 0%; with BRK, 0%; in the test with BRSK1, 0%; in the test on BRSK2 it was 1%; with BTK, 0%; in the test with BUB1, 0%. Besides, the “%Inh” value amounted to 3% in the test on CAMK1B; 4% in the test on CAMK1D; 0% with CAMK1G; 0% in the test on CAMK1; 0% with CAMK2A; 0% in the test on CAMK2B. The “%Inh” value in the test with CAMK2D and in the test on CAMK2G was 0% throughout.
Consider `COc1ccc(CSc2nnc(-c3ccc4nccn4c3)o2)cc1C(F)(F)F`, for which the “%Inh” value with BIKE is 18%; with BLK it was 1%; in the test on BMPR1A, 0%; in the test with BMPR1B, 21%; in the test on BMPR2 it was 3%; in the test on BMX it was 0%. In addition, the “%Inh” value with BRAF came to 9%; in the test with BRK, 0%; in the test with BRSK1, 14%; in the test with BRSK2, 3%; in the test on BTK, 15%; in the test with BUB1, 0%. The “%Inh” value is on record as 8% in the test on CAMK1B; 0% in the test on CAMK1D; 22% in the test on CAMK1G; 5% in the test on CAMK1; 2% with CAMK2A; 32% with CAMK2B. For the same compound, the figures for the “%Inh” value in the test with CAMK2D and in the test with CAMK2G were 11% and 16%, respectively.
As for `COC(=O)c1cccc(NC(=O)NC2CCN(c3ccnc(Nc4ccc(F)cc4)n3)C2)c1` (centres unmarked) [GSK1379725], the “%Inh” value is listed as 20% with BIKE; 26% in the test with BLK; 0% in the test on BMPR1A; 0% in the test with BMPR1B; 0% in the test with BMPR2; 0% with BMX. For the same compound, the “%Inh” value was 0% with BRAF; 8% in the test on BRK; 0% in the test on BRSK1; 0% in the test with BRSK2; 0% in the test on BTK; 0% with BUB1. Also, the “%Inh” value with CAMK1B was 16%; with CAMK1D it was 0%; in the test on CAMK1G, 0%; with CAMK1, 0%; in the test on CAMK2A, 0%; in the test on CAMK2B, 0%. Further, the “%Inh” value with CAMK2D and in the test on CAMK2G was 0% in each case.
Regarding `c1ccc(-c2ccnc3[nH]ccc23)cc1` [SB-693578], the “%Inh” value in the test with BIKE came out at 0%; in the test with BLK it was 4%; in the test with BMPR1A, 1%; with BMPR1B it was 0%; with BMPR2 it was 47%; in the test with BMX, 0%. Moreover, the “%Inh” value turned out to be 4% in the test on BRAF; 14% in the test with BRK; 0% in the test with BRSK1; 100% in the test on BRSK2; 0% in the test with BTK; 58% with BUB1. Also, the “%Inh” value with CAMK1B is listed as 11%; in the test with CAMK1D, 9%; in the test on CAMK1G it was 15%; with CAMK1, 14%; in the test with CAMK2A it was 0%; in the test on CAMK2B, 15%. In addition, the “%Inh” value is given as 31% in the test on CAMK2D and 21% with CAMK2G.
For the compound `Nc1ncnc2occ(-c3ccc4c(c3)CCN4C(=O)Cc3cc(F)ccc3F)c12` [GSK2645446], the “%Inh” value with BIKE turned out to be 17%; in the test on BLK it was 14%; in the test with BMPR1A, 0%; in the test with BMPR1B, 0%; with BMPR2, 8%; in the test on BMX it was 12%. For the same compound, the “%Inh” value in the test with BRAF is 4%; in the test with BRK, 8%; in the test on BRSK1, 12%; with BRSK2, 0%; in the test on BTK, 0%; with BUB1 it was 0%. Besides, the “%Inh” value is on record as 0% in the test on CAMK1B; 8% in the test on CAMK1D; 9% in the test on CAMK1G; 6% in the test with CAMK1; 0% in the test with CAMK2A; 0% in the test with CAMK2B. The “%Inh” value was determined as 14% with CAMK2D and 20% with CAMK2G.
On to `COc1ccc(Nc2nccc(N3CCC(NC(=O)c4cc5ccccc5s4)C3)n2)cc1` (centres unmarked) [GSK1379738], for which the “%Inh” value with BIKE is given as 13%; in the test with BLK, 0%; with BMPR1A it was 0%; in the test with BMPR1B it was 0%; in the test with BMPR2 it was 11%; with BMX, 0%. Further, the “%Inh” value was found to be 0% in the test on BRAF; 0% in the test with BRK; 0% in the test with BRSK1; 0% in the test with BRSK2; 0% with BTK; 49% with BUB1. In addition, the “%Inh” value in the test on CAMK1B amounted to 0%; with CAMK1D, 5%; with CAMK1G it was 67%; in the test on CAMK1 it was 17%; in the test on CAMK2A, 0%; with CAMK2B it was 0%. In addition, the “%Inh” value with CAMK2D is listed as 59%; in the test with CAMK2G it was 11%.
`CNC(=O)c1ccc(C)c(-n2c(C)cc(OCc3ccc(F)cc3F)c(Br)c2=O)c1`: the “%Inh” value with BIKE was 3%; in the test with BLK it was 0%; in the test on BMPR1A it was 39%; with BMPR1B, 0%; in the test with BMPR2, 0%; with BMX, 0%. The “%Inh” value in the test with BRAF, in the test with BRK, with BRSK1, in the test with BRSK2, in the test with BTK and with BUB1 was 0% throughout. Moreover, the “%Inh” value with CAMK1B, with CAMK1D, in the test on CAMK1G, with CAMK1, in the test with CAMK2A and in the test with CAMK2B was 0% each time. Also, the “%Inh” value in the test on CAMK2D and in the test on CAMK2G was 0% in each case.
Turning to `CC(C)c1ccc(O)cc1Nc1ccnc2ccc(C(F)(F)F)cc12` [GW482059], the “%Inh” value in the test on BIKE is recorded as 13%; with BLK, 30%; in the test with BMPR1A, 0%; in the test on BMPR1B it was 0%; in the test with BMPR2 it was 0%; in the test on BMX, 0%. Further, the “%Inh” value in the test with BRAF stood at 0%; in the test on BRK, 0%; in the test on BRSK1, 1%; with BRSK2, 5%; in the test with BTK, 0%; in the test on BUB1, 13%. For the same compound, the “%Inh” value in the test with CAMK1B is listed as 27%; with CAMK1D, 0%; with CAMK1G it was 0%; with CAMK1, 0%; with CAMK2A it was 0%; with CAMK2B, 0%. The “%Inh” value in the test on CAMK2D came to 0%; with CAMK2G, 1%.
As for `Fc1ccc(-c2nc[nH]c2-c2ccncc2)cc1` [SB-217360], the “%Inh” value amounted to 0% with BIKE; 25% in the test with BLK; 0% with BMPR1A; 0% in the test with BMPR1B; 22% in the test on BMPR2; 0% in the test on BMX. The “%Inh” value is reported as 50% with BRAF; 0% with BRK; 0% in the test on BRSK1; 0% in the test on BRSK2; 0% with BTK; 84% in the test on BUB1. Also, the “%Inh” value with CAMK1B is reported as 0%; in the test with CAMK1D, 10%; with CAMK1G, 0%; in the test on CAMK1, 0%; in the test with CAMK2A, 0%; in the test on CAMK2B, 0%. Besides, the “%Inh” value in the test with CAMK2D and with CAMK2G was 0% in each case.

These data come from paper PMC5540273 (PLoS ONE, 2017).
